Drawing on PubChem BioAssay AID602230 (The Scripps Research Institute Molecular Screening Center, 2012), this text covers inhibition for 71 compounds.

By inhibition is commonly meant the change of the read-out against control, counted positive when it falls.

The whole screen tested about 1,400 compounds, of which about 450 (32%) were called active. Rule as the data show it: active = inhibition above about 16%; inactive = the rest. A selection follows.

The target in the assay is Lon protease (Escherichia coli (strain K12)) (UniProt P0A9M0). Nature of the assay: inhibition of eLon from E. coli – biochemical, fluorescence polarization, confirmation (AID 602230).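 Also: 0% = enzyme with probe and DMSO and 100% = no enzyme.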 Conditions: purified E. coli Lon, at 7.94 µM, hits give high values. For orientation: Polarisation of emitted light reports the rotation of a fluorescent probe.
Lon protease (Escherichia coli (strain K12)), sequence (P0A9M0 whole entry, looked up): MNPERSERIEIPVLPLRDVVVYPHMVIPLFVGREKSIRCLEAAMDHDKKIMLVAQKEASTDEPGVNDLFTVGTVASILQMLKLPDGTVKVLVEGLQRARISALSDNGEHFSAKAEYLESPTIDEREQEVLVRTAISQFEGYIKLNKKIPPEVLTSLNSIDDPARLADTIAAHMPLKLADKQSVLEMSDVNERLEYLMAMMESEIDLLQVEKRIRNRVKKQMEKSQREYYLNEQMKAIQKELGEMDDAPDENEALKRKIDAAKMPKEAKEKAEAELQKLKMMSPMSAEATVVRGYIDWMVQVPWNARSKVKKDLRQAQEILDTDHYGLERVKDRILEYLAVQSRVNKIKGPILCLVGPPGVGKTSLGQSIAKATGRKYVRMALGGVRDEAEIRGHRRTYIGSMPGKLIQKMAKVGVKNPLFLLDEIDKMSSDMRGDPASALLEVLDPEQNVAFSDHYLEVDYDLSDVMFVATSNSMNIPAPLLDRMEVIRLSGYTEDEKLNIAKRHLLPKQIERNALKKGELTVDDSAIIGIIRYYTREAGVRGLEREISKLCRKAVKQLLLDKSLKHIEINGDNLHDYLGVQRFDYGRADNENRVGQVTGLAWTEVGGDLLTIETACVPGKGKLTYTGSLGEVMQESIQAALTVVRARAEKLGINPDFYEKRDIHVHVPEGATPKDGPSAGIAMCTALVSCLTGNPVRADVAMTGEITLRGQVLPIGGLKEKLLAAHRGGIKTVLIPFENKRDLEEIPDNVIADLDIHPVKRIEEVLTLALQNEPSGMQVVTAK
Consider `CCCC(O)(CCC)C(=O)NN(C(=O)CCl)c1cccc(C)c1`, for which the inhibition was -3.35% (inactive).
The result for `COC(=O)C[n+]1cccc2ccccc21` reads 116% (active); that for `O=C(CN1CCCSc2ccccc21)N1CCN(S(=O)(=O)c2cccc(F)c2)CC1`, 40.1% (active); that for `Cc1cccn2c(=O)c3cc(C#N)c(=NC(=O)c4cccnc4)n(CC4CCCO4)c3nc12` (stereo unspecified), -2.72% (inactive).
On to `COc1ccc(Nc2nc(-c3cccnc3)nc3ccccc23)cn1`, for which the inhibition is 39.8% (active).
With `O=C1c2ccccc2C(=O)c2c1cccc2N1CCN(CCO)CC1`, the inhibition was 27.1% (active).
To `CN(C)Cc1c(C(=O)N/N=C/c2ccccc2OCc2ccc(F)cc2)nnn1-c1nonc1N` belongs 4.47% (inactive).
In the case of `CCCN(CCC)C(=O)C1c2ccccc2Oc2ccccc21`, the inhibition was -11.4% (inactive).
On to `CC1=NN(C(=O)CCc2ccccc2O)C(O)(C(F)(F)F)C1` (stereo unspecified), for which the inhibition was 9.05% (inactive).
Take `c1ccc(C(=NNc2nc3ccccc3s2)c2ccccn2)cc1`: the inhibition is 134% (active).
Take `COc1ccc(C2c3ccc(O)cc3Oc3ncn(CCCO)c(=N)c32)cc1OC` (stereo unspecified): the inhibition is -7.63% (inactive).
To `Cc1cccc(C)c1N1CCN(S(=O)(=O)N2CCOCC2)CC1` belongs -4.84% (inactive); to `COc1ccc(-c2onc3ccc(C(C)=O)cc23)cc1`, 182% (active); to `COc1ncnc2c1N=C1CC(C)(C)CC(N)=C1S2`, 111% (active).
The result for `Nc1ccccc1/C=N\N=C/c1ccccc1N` reads 8.46% (inactive).
The result for `O=C(COC(=O)c1ccccc1C(=O)N1CCN(c2ccccc2)CC1)NCc1ccccc1` reads 5.02% (inactive); that for `CCc1ccc(NC(=O)C(=O)N/N=C(\C)CC(=O)NCCOC)cc1`, -6.81% (inactive); that for `Cc1ccccc1Nc1nc(N)nc(CN2CCN(c3ccccn3)CC2)n1`, 3.69% (inactive).
In the case of `O=C(COC(=O)C12CC3CC(CC(O)(C3)C1)C2)NC12CC3CC(CC(C3)C1)C2`, the inhibition is -2.17% (inactive).
For the compound `CC/C(C)=N/Nc1nc2sc3c(c2c(=O)[nH]1)CC(C)(C)OC3`, the inhibition was 15.3% (inactive).
For the compound `COc1ccc(OC)c(NC(=O)Cc2cccs2)c1`, the inhibition was -9.37% (inactive).
`COc1ccc2[nH]c(C)c(CCN(Cc3cccs3)C(=S)Nc3ccccc3OC)c2c1`: the inhibition is 3.35% (inactive).
As for `COc1cc(C(=O)NCc2ccc3c(c2)cc(C)n3C)cc(OC)c1OC`, the inhibition was -12.4% (inactive).
As to `Oc1ccc2ccccc2c1N=Nc1nccs1`, the inhibition was 3.97% (inactive).
The result for `Cc1coc2c(O)cc3c(c12)OC1(N2CCCCC2)C(=O)NCCCC31` (stereo unspecified) reads 6.1% (inactive); that for `COc1cccc2sc(N(CCCN(C)C)C(=O)CCS(=O)(=O)c3ccccc3)nc12`, 7.07% (inactive).
Take `Oc1ccc(N=Cc2sc3ccccc3c2Cl)cc1`: the inhibition is -21.5% (inactive).
To `O=C1C=C(NCCNc2c(F)c(F)c(CO)c(F)c2F)CCC1` belongs -15.4% (inactive); to `Cc1cccc(N2CCC(NCc3c(C(=O)N4CCCCC4)nc4c(C)cccn34)CC2)c1`, -4.25% (inactive).
Regarding `CCN(CC)CCCNC(=O)c1cn(C)c2ccc(S(=O)(=O)N(C)C3CCCCC3)cc2c1=O`, the inhibition was -0.99% (inactive).
Consider `COc1ccc(CC(=O)Nc2ccc(-c3nnc(-c4ccccc4)o3)cc2)cc1`, for which the inhibition is -10.3% (inactive).
The result for `CNS(=O)(=O)c1ccc2c(c1)[nH]c(=S)n2C` reads 4.74% (inactive).
Consider `Cc1cc(Br)cn2c(Cc3ccsc3)c(-c3ccc(C#N)cc3)nc12`, for which the inhibition was 45.3% (active).
Turning to `COCCNC(=O)Nc1ccc2nc(-c3ccco3)c(-c3ccco3)nc2c1`, the inhibition was 23.4% (active).
Take `Cc1ccc2nc3c(cc(C(=O)NCCc4ccccc4)c(=N)n3CC3CCCO3)c(=O)n2c1` (stereo unspecified): the inhibition was 3.71% (inactive).
Regarding `Cc1ccc(NC(=O)Cc2nnc(SCC(=O)Nc3nncs3)n2C)cc1`, the inhibition was -64.9% (inactive).
To `COc1ccc(S(=O)(=O)N2CCOCC2)cc1NC(=O)Cc1c(F)cccc1Cl` belongs -1.93% (inactive); to `CCCn1c(SCC(=O)Nc2c(C)cccc2C)nnc1C(C)C`, -13.9% (inactive); to `COCCn1c(N)c(NCc2ccccc2)c(=O)[nH]c1=O`, 7.51% (inactive).
With `COc1ccc(C2=CC(c3cccc(OC)c3)n3nnnc3N2)cc1` (stereo unspecified), the inhibition is 17% (active).
For the compound `NC(=O)c1ccc(NC(=O)COC(=O)c2c3c(nc4ccccc24)/C(=C\c2ccc4c(c2)OCO4)CCC3)cc1`, the inhibition was -8.01% (inactive).
As for `COc1ccc(N2CCN(C3CCCCC3NS(=O)(=O)c3ccccc3)CC2)cc1` (stereo unspecified), the inhibition was -0.98% (inactive).
For `O=C(COC(=O)Cn1cnc2ccccc21)Nc1cccc2c1C(=O)c1ccccc1C2=O`, the inhibition was 79.2% (active).
As for `O=C(COC(=O)CCc1c[nH]c(=O)[nH]1)Nc1ccccc1Cl`, the inhibition was 51.4% (active).
The result for `COc1ccccc1-c1cc2nc(NCc3cccc(Cl)c3)ccn2n1` reads 2.95% (inactive).
As to `CCOCCN(C=O)c1cccc(OC)c1`, the inhibition is -7.16% (inactive).
Regarding `COc1ccc(C(=O)NC(C)CCc2ccccc2)c(OC)c1` (stereo unspecified), the inhibition is -4.57% (inactive).
The result for `COc1ccc(Nc2ccc([N+](=O)[O-])cn2)cn1` reads -45.8% (inactive).
For the compound `O=C1c2cccc3c([N+](=O)[O-])ccc(c23)C(=O)N1CC1CCCO1` (stereo unspecified), the inhibition is 34.9% (active).
`CN1c2ccc(C=O)c3c(C=O)ccc(c23)N(C)C1(C)C`: the inhibition was 68.6% (active).
The result for `COCCOC(=O)c1sc(=S)n(CCOC)c1N` reads 27.9% (active); that for `N#CC1=C(N)OC2=C(C(=O)CCC2)C1C1CC=CCC1` (stereo unspecified), 2.64% (inactive).
As to `CCCCOCCCNC(=O)C[C@@H]1C[C@@]2(C(=O)OC)CCCCC=C2N(CCC2=CCCCC2)C1=O`, the inhibition is 9.11% (inactive).
For the compound `Cc1ccc2c(c1)nnc1nnc(SCC(=O)O)n12`, the inhibition was 33.8% (active).
In the case of `Cc1ccc(S(=O)(=O)CCC(=O)OCc2ccccc2)cc1`, the inhibition is -7.16% (inactive).
Consider `NS(=O)(=O)c1ccc(NC(=O)COC(=O)c2c3c(nc4ccccc24)/C(=C\c2ccc4c(c2)OCO4)CCC3)cc1`, for which the inhibition was 4.57% (inactive).
`COc1ccc(-c2nc(CS(=O)CC(=O)NCc3ccccn3)c(C)o2)cc1` (stereo unspecified): the inhibition was 64.8% (active).
For the compound `COc1cc([C@H](Cc2ccccc2)NC(C)=O)oc(=O)c1`, the inhibition was 28.5% (active).
`Cc1cc2nc3c(=O)n(Cc4ccccc4)c(=O)[nH]c3nc2cc1N`: the inhibition is 153% (active).
As to `Cc1ccn2cc(-c3nonc3C)cc2c1`, the inhibition was 5.46% (inactive).
For the compound `CCCSc1ccc([C@H]2N[C@@](Cc3ccccc3)(C(=O)OC)[C@H]3C(=O)N(C)C(=O)[C@@H]23)cc1`, the inhibition is -4.5% (inactive).
For `CC1(C)OC(=O)C(=CNC(CO)C(=O)O)C(=O)O1` (stereo unspecified), the inhibition was -19.2% (inactive).
As to `CC(C(=O)NC1CCCC1)N1CCN(S(=O)(=O)c2ccccc2Cl)CC1` (stereo unspecified), the inhibition was -0.03% (inactive).
Consider `Nc1ccc2nc3c(=O)[nH]c(=S)[nH]c3nc2c1`, for which the inhibition is 198% (active).
On to `O=C(C1=C(O)C(=O)N(c2ncccn2)C1c1cccs1)c1ccco1` (stereo unspecified), for which the inhibition was 7.23% (inactive).
The result for `Clc1ccccc1CSc1nnc(-c2ccco2)c(-c2ccco2)n1` reads -6.52% (inactive).
To `O=C1C2C3C=CC(C4CC34)C2C(=O)N1/N=C/c1ccc(-c2ccccc2[N+](=O)[O-])o1` (stereo unspecified) belongs 1.11% (inactive); to `COc1ccc(C(=O)NCc2nnc(SCCOc3ccccc3)n2C)cc1`, -3.94% (inactive).
With `O=S(=O)([N-]c1nc2ccccc2nc1-[n+]1ccc(Cc2ccccc2)cc1)c1ccc(Br)s1`, the inhibition is -2.35% (inactive).
Consider `CCOC(=O)N1CCC(NC(=O)Cc2cn(C)c3ccccc23)CC1`, for which the inhibition was -16.7% (inactive).
On to `CC(=O)NC(=S)Nc1ccc(NC(=S)NC(=O)c2ccc([N+](=O)[O-])cc2)cc1`, for which the inhibition is -6.29% (inactive).
